The campaign covered roughly 5,500 compounds. About 2,000 (36%) were called active. Inconclusive results (about 18%) are left out. Rule as the data show it: active = normalized growth mostly below about 0.91 (no sharp cut-off); inconclusive = no clear call, values can overlap the other calls; inactive = mostly above about 0.92. Some of the results follow.
Assay: chemical genetic growth profiling, strain panel (AID 1159580);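 also: tested at 20 µM; growth read once vehicle control cultures reached saturation at 30 °C; 1 = growth at the plate median or of vehicle wells; lower values mean less growth of the strain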
Details: growth OD

Measured: normalized growth

CO[C@H]1C[C@H](O[C@H]2[C@H](C)[C@@H](OC3O[C@H](C)C[C@H](N(C)C)[C@H]3O)[C@@H](C)C[C@]3(CO3)C(=O)[C@H](C)[C@@H](O)[C@@H](C)[C@@H](C)OC(=O)[C@@H]2C)O[C@@H](C)[C@@H]1O (some centres not stated)
inactive: S. cerevisiae deletion strains, locus YJR075W, strain HOC1, hits give low values 1.01 | S. cerevisiae deletion strains, locus YKL009W, strain mrt4, hits give low values 1 | S. cerevisiae deletion strains, locus YKL068W, hits give low values 1 | S. cerevisiae deletion strains, locus YKL085W, strain MDH1 (second series), hits give low values 0.992 | S. cerevisiae deletion strains, locus YKL085W, strain MDH1, hits give low values 0.992 | S. cerevisiae deletion strains, locus YKL160W, strain elf1, hits give low values 1.06 | S. cerevisiae deletion strains, locus YKL190W, strain CNB1, hits give low values 1 | S. cerevisiae deletion strains, locus YKR001C, strain vps1, hits give low values 1.02 | S. cerevisiae deletion strains, locus YKR026C, strain gcn3, hits give low values 1 | S. cerevisiae deletion strains, locus YKR091W, strain srl3, hits give low values 1 | S. cerevisiae deletion strains, locus YLL001W, strain dnm1, hits give low values 1.06 | S. cerevisiae deletion strains, locus YLL026W, hits give low values 1 | S. cerevisiae deletion strains, locus YLL041C, strain sdh2, hits give low values 1 | S. cerevisiae deletion strains, locus YLR027C, strain aat2, hits give low values 1.01 | S. cerevisiae deletion strains, locus YLR039C, strain RIC1, hits give low values 1.03 | S. cerevisiae deletion strains, locus YLR058C, strain SHM2, hits give low values 1.01 | S. cerevisiae deletion strains, locus YLR102C, strain apc9, hits give low values 0.984 | S. cerevisiae deletion strains, locus YLR113W, strain HOG1, hits give low values 0.995 | S. cerevisiae deletion strains, locus YLR221C, strain rsa3, hits give low values 1.03 | S. cerevisiae deletion strains, locus YLR258W, strain gsy2, hits give low values 1.03 | S. cerevisiae deletion strains, locus YLR262C, strain YPT6 (second series), hits give low values 1.02 | S. cerevisiae deletion strains, locus YLR262C, strain YPT6, hits give low values 0.956 | S. cerevisiae deletion strains, locus YLR268W, strain sec22, hits give low values 1.05 | S. cerevisiae deletion strains, locus YLR320W, strain mms22, hits give low values 1.07 | S. cerevisiae deletion strains, locus YLR330W, strain CHS5, hits give low values 1.01 | S. cerevisiae deletion strains, locus YLR342W, strain FKS1 (second series), hits give low values 1.01 | S. cerevisiae deletion strains, locus YLR342W, strain FKS1, hits give low values 1.01 | S. cerevisiae deletion strains, locus YLR357W, strain rsc2, hits give low values 1.05 | S. cerevisiae deletion strains, locus YLR370C, strain arc18, hits give low values 0.991 | S. cerevisiae deletion strains, locus YLR371W, strain rom2, hits give low values 0.985 | S. cerevisiae deletion strains, locus YLR384C, strain iki3, hits give low values 1 | S. cerevisiae deletion strains, locus YLR418C, strain cdc73, hits give low values 1.03 | S. cerevisiae deletion strains, locus YML016C, strain PPZ1, hits give low values 1 | S. cerevisiae deletion strains, locus YML032C, strain rad52, hits give low values 1.01 | S. cerevisiae deletion strains, locus YML120C, strain ndi1, hits give low values 1.02 | S. cerevisiae deletion strains, locus YML124C, strain tub3, hits give low values 1 | S. cerevisiae deletion strains, locus YMR058W, strain fet3, hits give low values 1.01 | S. cerevisiae deletion strains, locus YMR078C, strain ctf18, hits give low values 0.996 | S. cerevisiae deletion strains, locus YMR125W, strain sto1, hits give low values 1.07 | S. cerevisiae deletion strains, locus YMR129W, hits give low values 0.997 | S. cerevisiae deletion strains, locus YMR205C, strain PFK2, hits give low values 1.05 | S. cerevisiae deletion strains, locus YMR223W, strain ubp8, hits give low values 1 | S. cerevisiae deletion strains, locus YMR231W, strain pep5, hits give low values 1 | S. cerevisiae deletion strains, locus YMR263W, strain SAP30, hits give low values 1.02 | S. cerevisiae deletion strains, locus YMR307W, strain GAS1, hits give low values 0.983 | S. cerevisiae deletion strains, locus YNL067W, strain RPL9B, hits give low values 1.02 | S. cerevisiae deletion strains, locus YNL071W, strain lat1, hits give low values 1.01 | S. cerevisiae deletion strains, locus YNL128W, strain TEP1, hits give low values 1.01 | S. cerevisiae deletion strains, locus YNL153C, strain GIM3, hits give low values 1.01 | S. cerevisiae deletion strains, locus YNL183C, strain NPR1, hits give low values 0.962 | S. cerevisiae deletion strains, locus YNL209W, strain ssb2, hits give low values 1.01 | S. cerevisiae deletion strains, locus YNL233W, strain BNI4, hits give low values 1.02 | S. cerevisiae deletion strains, locus YNL248C, strain rpa49, hits give low values 1.09 | S. cerevisiae deletion strains, locus YNL250W, strain rad50, hits give low values 1.01 | S. cerevisiae deletion strains, locus YNL271C, strain bni1, hits give low values 1.01 | S. cerevisiae deletion strains, locus YNL298W, strain CLA4, hits give low values 1.01 | S. cerevisiae deletion strains, locus YNL307C, strain MCK1, hits give low values 0.982 | S. cerevisiae deletion strains, locus YNL322C, strain KRE1 (second series), hits give low values 1.02 | S. cerevisiae deletion strains, locus YNL322C, strain KRE1, hits give low values 1.01 | S. cerevisiae deletion strains, locus YNR049C, strain mso1, hits give low values 0.997 | S. cerevisiae deletion strains, locus YNR052C, strain pop2, hits give low values 0.99 | S. cerevisiae deletion strains, locus YOL006C, strain TOP1, hits give low values 1.03 | S. cerevisiae deletion strains, locus YOL012C, strain htz1 1.14 | S. cerevisiae deletion strains, locus YOL147C, strain pex11, hits give low values 0.996 | S. cerevisiae deletion strains, locus YOR001W, strain rrp6, hits give low values 0.974 | S. cerevisiae deletion strains, locus YOR061W, strain CKA2, hits give low values 1 | S. cerevisiae deletion strains, locus YOR069W, strain VPS5, hits give low values 1.01 | S. cerevisiae deletion strains, locus YOR070C, strain gyp1, hits give low values 0.999 | S. cerevisiae deletion strains, locus YOR080W, strain dia2, hits give low values 0.988 | S. cerevisiae deletion strains, locus YOR083W, strain WHI5, hits give low values 1.07 | S. cerevisiae deletion strains, locus YOR106W, strain vam3, hits give low values 1.08 | S. cerevisiae deletion strains, locus YOR136W, strain idh2, hits give low values 1.01 | S. cerevisiae deletion strains, locus YOR144C, strain elg1, hits give low values 1 | S. cerevisiae deletion strains, locus YOR184W, strain ser1, hits give low values 1.01 | S. cerevisiae deletion strains, locus YOR231W, strain MKK1, hits give low values 1 | S. cerevisiae deletion strains, locus YOR265W, strain rbl2, hits give low values 1 | S. cerevisiae deletion strains, locus YOR270C, strain vph1, hits give low values 1.03 | S. cerevisiae deletion strains, locus YOR290C, strain snf2, hits give low values 1.03 | S. cerevisiae deletion strains, locus YOR316C, strain cot1, hits give low values 0.985 | S. cerevisiae deletion strains, locus YPL051W, strain arl3, hits give low values 1.04 | S. cerevisiae deletion strains, locus YPL055C, strain LGE1, hits give low values 1.05 | S. cerevisiae deletion strains, locus YPL078C, strain atp4, hits give low values 1.06 | S. cerevisiae deletion strains, locus YPL106C, strain sse1, hits give low values 1.03 | S. cerevisiae deletion strains, locus YPL240C, strain hsp82, hits give low values 1 | S. cerevisiae deletion strains, locus YPL241C, strain CIN2, hits give low values 1 | S. cerevisiae deletion strains, locus YPL256C, strain CLN2, hits give low values 0.982 | S. cerevisiae deletion strains, locus YPR119W, strain clb2, hits give low values 0.99 | S. cerevisiae deletion strains, locus YPR141C, strain kar3, hits give low values 1.01 | S. cerevisiae deletion strains, locus YPR163C, strain tif3, hits give low values 0.989 | S. cerevisiae deletion strains, locus YPR167C, strain met16, hits give low values 1 | S. cerevisiae deletion strains, strain wtn01, hits give low values 1.03 | S. cerevisiae strains, strain wild type, hits give low values 1
